# Bioassay records (PubChem BioAssay)
# NS1 function inh – influenza NS1 inhibition | Potency, µM (highest dose often 46.1 µM), inactives show at the top dose activity, positive = more growth | actives 0.4% (n = 270,000); calls by dose curve; further: potency means the concentration at half of the fitted maximal effect; actives are rising curves; nearly all actives have a fitted effect of over 50% in size
#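 A cell-based growth assay was used: compounds that relieve NS1-induced slow growth of budding yeast raise OD600. Assay medium was yeast nitrogen base with ammonium sulphate and -URA supplement, pH 6.0, with 2% galactose.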
# CHX counter – counter-screen for Shiga toxin inhibitors: cycloheximide protein synthesis inhibition; cell reporter, cycloheximide protein synthesis inhibition counterscreen; max response, %; actives 12% (n = 300,000); AID 2314; in the data active means max response mostly above about 13%, no sharp cut-off; inactive means mostly below about 14%; further: read at 38.3 µM for the half of the compounds with a filed dose; 0% is about no effect
# AmpC no deterg – inhibitors of E. coli AmpC beta-lactamase without detergent. actives 0.52% (n = 330,000). P00811. AmpC nitrocefin hydrolysis, absorbance 480 nm, 0.0001% Triton. Potency, µM (top dose mostly 57.1 µM), for inactives: at the highest dose activity change, negative = inhibition, actives largely listed as inhibitors;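 further: potency means the concentration at half of the fitted maximal effect; plate controls were no compound for no effect and no enzyme for full effect; nearly all actives have a fitted effect of over 20% in size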
# Target sequence (P00811 whole entry, looked up): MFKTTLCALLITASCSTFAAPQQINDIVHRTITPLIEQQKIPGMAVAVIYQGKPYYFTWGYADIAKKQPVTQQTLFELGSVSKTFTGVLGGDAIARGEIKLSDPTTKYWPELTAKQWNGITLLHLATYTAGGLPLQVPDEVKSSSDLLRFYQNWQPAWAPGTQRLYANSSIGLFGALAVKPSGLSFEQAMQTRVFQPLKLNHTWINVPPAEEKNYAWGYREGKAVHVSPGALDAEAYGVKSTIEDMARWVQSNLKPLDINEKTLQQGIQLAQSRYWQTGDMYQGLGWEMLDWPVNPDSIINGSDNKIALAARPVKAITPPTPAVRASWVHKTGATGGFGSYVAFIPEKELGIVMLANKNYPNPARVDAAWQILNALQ
#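 AmpC (5.3 nM in the dispensed reagent) in 20 mM phosphate pH 7.0 with 0.01% (detergent screen) or 0.0001% Triton X-100 was preincubated with compounds for 15 min at room temperature. Nitrocefin was then added from an 800 uM solution, and hydrolysis was followed at 480 nm.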
# Shiga toxin inh – blocks Shiga toxin action in Vero cells; inhibition, % at 38.7 µM; Vero cells, Shiga toxin protein synthesis inhibition reporter; AID 2315; actives 9.2% (n = 290,000); in the data active means inhibition mostly above about 28%, no sharp cut-off; inactive means mostly below about 43%; further: 0% is about no effect
# AmpC detergent – inhibitors of E. coli AmpC beta-lactamase with detergent | Potency, µM (series often up to 114 µM), without a hit: top-dose activity change, negative = inhibition, hits mostly inhibitors | AmpC hydrolysis of nitrocefin, absorbance 480 nm, 0.01% Triton | actives 0.041% (n = 370,000);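 further: potency means the concentration at half of the fitted maximal effect; 0% = no-compound wells and -100% = no-enzyme wells; nearly all actives have a fitted effect of over 25% in size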
#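 AmpC (5.3 nM in the dispensed reagent) in 20 mM phosphate pH 7.0 with 0.01% (detergent screen) or 0.0001% Triton X-100 was preincubated with compounds for 15 min at room temperature. Nitrocefin was then added from an 800 uM solution, and hydrolysis was followed at 480 nm.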
# An asterisk follows results filed as active; ? = inconclusive; . = no result shown; [ ] = dose if it differs, or a comment. The entries come from a sample that favours hits as a whole. Unless noted, the call rests on the fitted dose curve; in most records, active means well fitted curve in the direction sought with a large enough effect; inconclusive means small, poorly fitted or top-dose-only effect, or another doubt; inactive means no such curve, though single readings can be large; an effect the other way counts as inactive or inconclusive.
SMILES,NS1 function inh,CHX counter,AmpC no deterg,Shiga toxin inh,AmpC detergent
O=C(NCc1ccc2c(c1)OCO2)C1CCCCC1,0.9%,13.0*,-1.3%,42.2*,?
O=C(Nc1ccccc1N1CCCC1)c1ccc([N+](=O)[O-])o1,-14.0%,36.1*,-16.2%,41.4*,-6.9%
O=C(CNC(=S)NC(=O)c1cccs1)c1ccccc1,6.1%,66.3*,-12.5%,89.6*,-11.8%
Cc1ccc(N2C(=O)c3ccccc3C2O)nc1 (stereo not drawn),-1.5%,6.9,-16.9%,-0.2,-9.2%
c1ccc(CNc2ncnc3c2cnn3-c2ccccc2)cc1,-6.0%,12.9*,-15.9%,44.5,?
COc1ccc(-c2csc(NC(=O)c3cccs3)c2C(=O)O)cc1OC,14.8%,28.3,85.5%,28.4*,0.4%
O=C(Nc1ccccc1F)NC1CC1,.,23.0,-19.5%,52.1*,?
c1ccc(OCc2nn3c(-c4ccccn4)nnc3s2)cc1,-11.4%,32.5*,7.4%,68.1*,-8.2%
O=C(CCC1CCCC1)NC1CCCCC1,3.4%,18.0*,-1.6%,64.9*,0.2%
O=C(/C=C\NCC(=O)c1ccccc1)c1ccc2ccccc2c1,-0.2%,11.7*,-44.1%,51.9*,0.7%
Cc1ccccc1OCc1nnc(SCc2cc(=O)c3cc(F)ccc3[nH]2)n1C,.,.,.,.,15.1%
Cc1ccc(C)c(S(=O)(=O)n2nc(C)c(S(=O)(=O)N3CCCCCC3)c2C)c1,.,.,.,.,18.6%
COC(=O)CN1C(=O)CSc2ccc(S(=O)(=O)Nc3cccc(Br)c3)cc21,.,.,.,.,3.6%
O=C(NCc1ccc2c(c1)OCO2)c1cc(COc2c(F)cccc2F)on1,15.4%,36.9*,-4.0%,41.9,-3.1%
O=C(NCC1CCCO1)c1ccc2c3n(nc2c1)-c1ccccc1CO3 (stereo not drawn),-5.6%,51.5*,5.7%,54.2*,-7.6%
O=C1c2ccccc2C(=O)N1CCCc1c[nH]c2ccc(Cl)cc12,-12.0%,14.4*,1.8%,-8.4,-12.9%
CCN(CC)CCN(C(=O)c1ccc2c(c1)CCCC2)c1nc2ccc(C)cc2s1,-40.5%,19.8*,69.3%,31.6,-8.3%
CCC(=O)NC(=S)Nc1ccc(NC(=O)c2ccccc2[N+](=O)[O-])cc1,0.9%,-2.5,-27.7%,-8.4,-13.1%
CC(C)C[C@H](NC(=O)[C@H](Cc1ccccc1)n1c(=O)[nH]c2ccccc2c1=O)C(=O)N1CCC[C@@H]1C(=O)O,18.7%,-1.3,-12.3%,-3.1,?
Cc1noc(C)c1-c1ccc2ncnc(NCc3ccc(C(F)(F)F)cc3)c2c1,.,-1.0,.,14.6,.
Cc1ccc(C(=O)CSc2nc(C(C)C)nc3ccccc23)cc1,2.8%,-0.1,8.5%,10.5,-1.8%
COc1ccccc1OCC(=O)NNC(=O)c1cccs1,4.2%,3.5,-21.1%,14.9,3.3%
CC(C)CCNC(=O)c1ccc2c(c1)ncn2C1CCCC1,.,34.3*,-4.5%,124.5*,1.5%
COc1ccc(-c2cc3cccc(OC)c3oc2=O)cc1,-7.9%,27.7*,-53.8%,63.8*,1.1%
CCn1ccc(C(=O)Oc2ccc(Cl)cc2)n1,-8.7%,21.6*,-30.2%,56.4*,-10.4%
SMILES,NS1 function inh,CHX counter,AmpC no deterg,Shiga toxin inh,AmpC detergent
O=C(NC1CCCC1)c1cc(-c2ccc(Cl)cc2Cl)on1,-3.1%,44.1*,-10.3%,104.8*,2.8%
O=C1CC(c2ccc(F)cc2)C(n2cncn2)C(O)=C1C1NCCc2ccccc21 (stereo not drawn),.,-0.7,-14.4%,-14.1,-8.1%
COC(=O)CNC(=O)/C=C/c1ccc(OC)cc1,2.1%,27.4*,3.3%,56.9*,-6.4%
O=[N+]([O-])c1cccc(/C=N/N2CCN(Cc3ccc(Cl)cc3)CC2)c1,0.4%,-2.7,-20.2%,20.3,-3.8%
CCOc1ccc(C(C)NC(=S)NCc2ccc(F)cc2)cc1 (stereo not drawn),-90.6%,-3.3,-15.6%,13.9,-2.0%
COC(=O)c1cccn(CC(=O)c2ccc(Cl)cc2)c1=O,11.4%,11.3,-18.7%,13.2,3.9%
CCOC(=O)Nc1ccc2c(CN3CCC(C(=O)OC)CC3)cc(=O)oc2c1,5.3%,-10.5,3.7%,-6.9,-3.5%
COc1cc(NC(=O)CCCOc2cc(=O)n(C)c3ccccc23)cc(OC)c1OC,.,.,.,.,-7.7%
COc1ccc(NC(=O)CSc2nnc(-c3ccc(OC)cc3)s2)cc1,.,.,.,.,-4.0%
COc1cc(/C=N\NC(=O)CN2CCOCC2)ccc1OCC(=O)Nc1ccc(C)c(C)c1,-10.7%,14.2*,148.6%,35.0*,1.8%
CN(C)c1ccc(C(CNS(=O)(=O)c2ccc(Br)cc2)N2CCCC2)cc1 (stereo not drawn),.,.,.,.,-0.6%
CCCCOc1ccc2c(c1)C(=O)c1cc(O)ccc1-2,-30.3%,29.3*,-5.3%,93.0*,1.2%
O=C(Nc1nc2nccc(-c3ccccc3)n2n1)c1ccccc1,5.1%,22.0*,-10.5%,60.0,0.4%
Cc1ccc(-c2ccc([C@H]3[C@H]4C=CC[C@@H](C)[C@@H]4C(=O)N3Cc3ccccc3)c(F)c2)cc1,27.9%,-5.5,-11.4%,-5.7,3.5%
Cn1ccnc1SCC(=O)c1cc2ccccc2o1,1.6%,44.6*,-34.7%,116.7*,?
CSc1nsc(SCC(=O)NC2CCCCC2)n1,-9.3%,26.6*,-14.4%,51.9,?
O=C(O)c1oc(C(=O)O)c(C(=O)O)c1C(=O)O,-1.0%,.,.,.,.
CCOC(=O)C1C(=O)N(C)C2(C)CC1c1ccccc1O2 (stereo not drawn),-2.2%,-2.7,-3.8%,-4.4,-11.5%
Cn1ccnc1SCC(=O)Nc1ccc2ccccc2c1,-7.9%,42.1*,-13.9%,47.9*,-12.0%
CCCSCCCNC(=O)c1ccc(NC(=O)C2=CSCCO2)cc1,-24.7%,11.0,-8.7%,67.3*,5.0%
CO/N=C\CC(=O)Nc1ccc(Cl)cc1Cl,-2.1%,20.8*,5.0%,46.5,2.0%
COc1ccc(C(CNC(=O)CN2C(=O)NC3(CCCC3)C2=O)N(C)C)cc1 (stereo not drawn),-4.1%,24.6*,-9.9%,-20.9,3.4%
CC(=O)Nc1ccc(NC(=O)C(C)Sc2nc3ccccc3c(=O)n2CC2CCCO2)cc1 (stereo not drawn),.,.,3.1%,.,?
COc1ccc(-c2oc3ncn4nc(COc5ccc(Cl)cc5)nc4c3c2-c2ccc(OC)cc2)cc1,.,.,.,.,9.4%
COc1ccc(NC(=O)COc2ccc(/C=N/NC(=O)c3cccnc3)cc2OC)cc1,16.0%,10.3,6.4%,32.3*,-14.3%
Cc1cccc(C(c2sc3nc(-c4ccco4)nn3c2O)N2CCN(c3ccccc3)CC2)c1 (stereo not drawn),.,.,.,.,1.9%
Cc1ccc2cc(C)c(N3CCN(c4ccccn4)CC3)nc2c1,-95.1%,27.6,0.8%,51.2*,-19.4%
c1ccc(OCCOc2ncnc3sccc23)cc1,-9.4%,37.7*,-11.7%,68.9*,3.2%
COC(=O)c1ccccc1NC(=O)c1cc(C)nc2c1c(C)nn2-c1ccc(C)cc1,.,.,.,.,17.7%
